# Publication PMC7862700, “An all-to-all approach to the identification of sequence-specific readers for epigenetic DNA modifications on cytosine”
# Tests used:
# Assay in all cases: DAPPL (digital affinity profiling via proximity ligation, sequencing); 10 mM Tris-HCl pH 7.5, 50 mM NaCl, 1 mM DTT, 4% glycerol, room temperature, 30 min; GST-TFs on glutathione beads, 16-mer random dsDNA library, 0.1% formaldehyde crosslink after washing; high values mean tight binding
# Conditions in all cases: protein: recombinant; tags: N-terminal GST; dsDNA, one strand shown
# ETV1 = ETV1 (Homo sapiens, UniProt P50549 1-477)
# Chain of ETV1 (P50549 whole entry, the tested form may be a part): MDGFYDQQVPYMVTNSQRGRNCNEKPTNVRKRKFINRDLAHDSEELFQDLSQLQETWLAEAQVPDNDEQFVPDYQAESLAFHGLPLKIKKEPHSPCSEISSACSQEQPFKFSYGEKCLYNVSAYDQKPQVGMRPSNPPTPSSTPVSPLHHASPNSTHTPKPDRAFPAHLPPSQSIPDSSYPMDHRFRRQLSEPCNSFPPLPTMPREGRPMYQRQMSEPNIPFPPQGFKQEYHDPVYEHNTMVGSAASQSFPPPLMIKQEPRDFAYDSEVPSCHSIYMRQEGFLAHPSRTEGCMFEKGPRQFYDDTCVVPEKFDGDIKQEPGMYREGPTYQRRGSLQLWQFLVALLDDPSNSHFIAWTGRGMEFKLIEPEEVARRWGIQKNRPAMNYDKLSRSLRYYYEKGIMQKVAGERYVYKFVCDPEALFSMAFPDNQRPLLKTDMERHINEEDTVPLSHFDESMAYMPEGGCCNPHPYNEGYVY
# Outline: (§1)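 After expression in yeast as GST fusions, human transcription factors were bound to glutathione beads, DNA-barcoded and mixed with a tag-only sample. The pools were incubated with 200 nmole of a 16-mer random double-stranded DNA library in Tris/NaCl/DTT/glycerol buffer (30 min, room temperature), washed and crosslinked with 0.1% formaldehyde. Proximity ligation with BsaI/T4 ligase ran for 1 h at 37 °C, before PCR amplification and sequencing on an Illumina NextSeq500. Binding signal is a hexamer's read frequency for a factor divided by its frequency for the tag-only sample.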
# ERF = molecular target: T1, ERF (Homo sapiens, UniProt P50548 1-548)
# T1 sequence: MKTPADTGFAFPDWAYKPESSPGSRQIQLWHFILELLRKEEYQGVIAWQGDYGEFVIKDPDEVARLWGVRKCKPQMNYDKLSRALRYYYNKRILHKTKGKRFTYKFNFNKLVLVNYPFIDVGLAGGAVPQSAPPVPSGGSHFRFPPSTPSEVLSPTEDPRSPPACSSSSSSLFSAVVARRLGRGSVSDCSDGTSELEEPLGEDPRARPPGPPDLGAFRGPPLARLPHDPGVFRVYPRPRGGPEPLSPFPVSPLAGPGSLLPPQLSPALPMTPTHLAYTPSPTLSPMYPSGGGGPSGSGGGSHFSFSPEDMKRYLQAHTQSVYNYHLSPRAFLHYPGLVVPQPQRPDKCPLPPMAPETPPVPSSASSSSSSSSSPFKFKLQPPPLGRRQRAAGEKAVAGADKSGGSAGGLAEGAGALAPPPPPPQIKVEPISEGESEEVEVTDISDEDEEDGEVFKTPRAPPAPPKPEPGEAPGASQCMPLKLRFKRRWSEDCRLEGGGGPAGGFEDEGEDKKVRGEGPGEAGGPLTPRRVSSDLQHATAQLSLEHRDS
# Outline: as §1
# ETV3L = molecular target: T2, ETV3L (Homo sapiens, UniProt Q6ZN32 1-361)
# T2 sequence: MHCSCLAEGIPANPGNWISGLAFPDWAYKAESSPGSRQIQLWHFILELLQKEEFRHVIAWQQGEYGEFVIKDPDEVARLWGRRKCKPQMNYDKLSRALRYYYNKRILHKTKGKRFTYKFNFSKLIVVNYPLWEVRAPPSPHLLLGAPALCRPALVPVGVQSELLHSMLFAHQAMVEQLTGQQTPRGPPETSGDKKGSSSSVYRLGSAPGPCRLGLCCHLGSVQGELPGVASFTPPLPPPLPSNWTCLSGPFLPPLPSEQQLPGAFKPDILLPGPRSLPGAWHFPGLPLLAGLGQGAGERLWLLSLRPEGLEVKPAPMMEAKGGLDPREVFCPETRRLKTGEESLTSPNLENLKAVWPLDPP
# Outline: as §1
# ETS2 = molecular target: T3, ETS2 (Homo sapiens, UniProt P15036 1-469)
# T3 sequence: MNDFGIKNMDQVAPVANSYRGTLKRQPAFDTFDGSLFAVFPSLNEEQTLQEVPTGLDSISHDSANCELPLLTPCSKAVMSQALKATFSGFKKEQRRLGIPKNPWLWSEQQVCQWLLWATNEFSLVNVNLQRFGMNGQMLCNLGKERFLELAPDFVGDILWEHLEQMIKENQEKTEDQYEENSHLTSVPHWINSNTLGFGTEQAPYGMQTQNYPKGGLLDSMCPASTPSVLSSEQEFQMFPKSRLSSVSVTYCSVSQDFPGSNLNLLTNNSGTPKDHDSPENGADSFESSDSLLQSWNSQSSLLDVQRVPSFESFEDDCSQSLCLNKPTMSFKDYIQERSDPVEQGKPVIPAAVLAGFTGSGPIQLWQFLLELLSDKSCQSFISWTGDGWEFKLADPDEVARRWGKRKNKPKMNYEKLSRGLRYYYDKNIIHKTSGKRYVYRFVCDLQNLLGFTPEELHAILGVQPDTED
# Outline: as §1
# SPDEF = molecular target: T4, SPDEF (Homo sapiens, UniProt O95238 1-335)
# T4 sequence: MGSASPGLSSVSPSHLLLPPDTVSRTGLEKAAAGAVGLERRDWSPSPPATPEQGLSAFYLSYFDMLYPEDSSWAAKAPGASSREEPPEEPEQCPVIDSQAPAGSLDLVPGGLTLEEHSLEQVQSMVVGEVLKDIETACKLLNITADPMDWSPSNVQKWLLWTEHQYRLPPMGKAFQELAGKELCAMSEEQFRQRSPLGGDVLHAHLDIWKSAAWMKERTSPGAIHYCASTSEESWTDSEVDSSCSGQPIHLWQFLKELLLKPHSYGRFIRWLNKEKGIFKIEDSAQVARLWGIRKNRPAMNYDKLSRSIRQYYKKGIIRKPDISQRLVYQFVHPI
# Outline: as §1
# ETV7 = molecular target: T5, ETV7 (Homo sapiens, UniProt Q9Y603 1-341)
# T5 sequence: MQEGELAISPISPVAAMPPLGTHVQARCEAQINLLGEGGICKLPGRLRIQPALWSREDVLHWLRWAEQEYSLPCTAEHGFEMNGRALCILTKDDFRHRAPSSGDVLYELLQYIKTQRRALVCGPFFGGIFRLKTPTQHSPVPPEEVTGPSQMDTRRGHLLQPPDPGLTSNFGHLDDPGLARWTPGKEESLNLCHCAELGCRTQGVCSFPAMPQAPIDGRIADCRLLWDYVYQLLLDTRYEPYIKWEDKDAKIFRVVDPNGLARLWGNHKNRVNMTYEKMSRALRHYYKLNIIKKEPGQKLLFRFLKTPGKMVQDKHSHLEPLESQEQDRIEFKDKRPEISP
# Outline: as §1
# ELF5 = molecular target: T6, ELF5 (Homo sapiens, UniProt Q9UKW6-2 1-255)
# T6 sequence: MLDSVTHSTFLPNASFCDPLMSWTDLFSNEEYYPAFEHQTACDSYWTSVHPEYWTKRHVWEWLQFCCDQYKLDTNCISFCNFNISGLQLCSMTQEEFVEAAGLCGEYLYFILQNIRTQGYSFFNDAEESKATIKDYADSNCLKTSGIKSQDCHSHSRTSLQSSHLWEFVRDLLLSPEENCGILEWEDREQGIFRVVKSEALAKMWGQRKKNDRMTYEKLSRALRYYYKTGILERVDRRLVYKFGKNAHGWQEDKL
# Outline: as §1
# ETV3 = molecular target: T7, ETV3 (Homo sapiens, UniProt P41162-2 1-143)
# T7 sequence: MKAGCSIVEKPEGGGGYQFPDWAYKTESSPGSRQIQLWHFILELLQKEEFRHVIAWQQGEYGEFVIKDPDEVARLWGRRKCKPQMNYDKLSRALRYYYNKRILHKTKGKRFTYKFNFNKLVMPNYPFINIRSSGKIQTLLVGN
# Outline: as §1
# ETV6 = ETV6 (Homo sapiens, UniProt P41212 1-452)
# Chain of ETV6 (P41212 whole entry): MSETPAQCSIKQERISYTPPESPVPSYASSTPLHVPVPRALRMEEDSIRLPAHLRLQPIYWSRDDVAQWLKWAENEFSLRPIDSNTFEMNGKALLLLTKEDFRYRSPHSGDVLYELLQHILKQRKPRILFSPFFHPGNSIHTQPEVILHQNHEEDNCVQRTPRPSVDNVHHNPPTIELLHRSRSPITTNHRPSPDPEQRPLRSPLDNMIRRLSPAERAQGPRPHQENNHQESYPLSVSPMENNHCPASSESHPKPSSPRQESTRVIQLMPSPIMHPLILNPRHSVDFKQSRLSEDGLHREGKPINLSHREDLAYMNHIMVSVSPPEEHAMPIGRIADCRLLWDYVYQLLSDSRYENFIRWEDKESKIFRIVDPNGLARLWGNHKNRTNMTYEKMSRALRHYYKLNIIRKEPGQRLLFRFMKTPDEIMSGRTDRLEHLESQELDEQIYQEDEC
# Outline: as §1
sequence,measurement,setting,value
AATCTT,binding signal,ETV1,"1.39 fold enrichment (6-mer frequency, TF over GST control)"
same,binding signal,ERF,"1.26 fold enrichment (6-mer frequency, TF over GST control)"
same,binding signal,ETV3L,"1.38 fold enrichment (6-mer frequency, TF over GST control)"
same,binding signal,ETS2,"1.41 fold enrichment (6-mer frequency, TF over GST control)"
same,binding signal,SPDEF,"1.27 fold enrichment (6-mer frequency, TF over GST control)"
same,binding signal,ETV7,"1.31 fold enrichment (6-mer frequency, TF over GST control)"
same,binding signal,ELF5,"1.43 fold enrichment (6-mer frequency, TF over GST control)"
same,binding signal,ETV3,"1.31 fold enrichment (6-mer frequency, TF over GST control)"
same,binding signal,ETV6,"1.31 fold enrichment (6-mer frequency, TF over GST control)"
